This is an account of results in ChEMBL document CHEMBL3988442, “University of Dundee, Small-Polar-MMV Screening Library” (2021).

Structures are written as SMILES. About 13,000 (27%) of roughly 48,000 compounds showed an effect of 50% or more. Some of the results follow.

The assay deals with Wolbachia pipientis. The experiment in a line: Anti-Wolbachia Cell-Based Screen. Details: scale not given: in the data most compounds retested in dose-response had high values. The settings on record: 5 µM. It is filed as functional.
For `Cc1cc(C(C)(O)CNC(=O)C2(C)CCCC2)c(C)o1` (configuration not stated), the “Percent Effect” value is listed as -0.4765%. Next, `COc1ncccc1C(=O)N1CCC(c2nnc(C3CC3)o2)CC1`: 16.61%; `CSC1=Nc2c(cnn2-c2ccc(Cl)cc2)C2=NCCCN12`: 101%. Next, `CN(C)Cc1cc(C2CCN(C(=O)C3CCCNC3)CC2)nn1C.Cl` (configuration not stated): 84.37%. Next, `Cc1cc(C)c2c(C(=O)N(C)C)cc(-c3cnc(N)nc3)nc2c1`: -4.473%. `O=C(c1cocn1)N1C[C@@H]2COC[C@]2(COc2cccnc2)C1`: the “Percent Effect” value came out at 92.15%.

`O=C(NCCCN1CCCC1)c1n[nH]c(=O)c2ccccc12`: the “Percent Effect” value is 0.5839%. Next, `Cc1cc(C)c2nc(CNC3CCCNC3=O)cc(O)c2c1` (configuration not stated): -9.599%. On to `Cc1cc(NC(=O)CSc2nc(=O)ccn2C(C)C)no1`, for which the “Percent Effect” value was -5.923%. In the case of `CC(C(=O)NCc1ccc(N2CCCC2)nc1)n1cncn1` (configuration not stated), the “Percent Effect” value is listed as 95.49%. Next, `CC(C)[C@H]1COC(=O)N1CC(=O)N1CCN(C(=O)c2ccco2)CC1`: 1.132%. Next, `CC(C)C(C)NC(=O)c1ncn2c1CN(C)S(=O)(=O)c1ccccc1-2.O=C(O)C(F)(F)F` (configuration not stated): 211.3%. Next, `CCCn1ncc(CN(Cc2cccnc2)Cc2ccsc2)c1C`: -8.215%.

`CN1CCC(C(=O)N2CCC(c3ccc4c(N)n[nH]c4n3)CC2)CC1`: the “Percent Effect” value stood at 104%. Next, `CCc1ncnc2c1CCN(Cc1cccs1)CC2.O=C(O)C(F)(F)F`: -3.657%; `O=C(Nc1ccccc1OCCc1ccccn1)NC1CCOCC1`: -2.172%. Next, `COCc1ccc(C(=O)N2CCC(c3nccn3CC3CC3)CC2)o1`: -37.93%. Next, `Cc1ccc(Cl)c(CN2CCC3(CC2)C(C(=O)O)CC(=O)N3C)c1F` (configuration not stated): 1.712%; `Cc1nc(C(=O)N2CCc3c(nc(-c4ccncc4)[nH]c3=O)C2)cs1`: -11.53%. Turning to `CCc1cnc(N2CCOC(CCOC)C2)nc1` (configuration not stated), the “Percent Effect” value was -10.95%. Next, `O=C(NCCN1CCCC1)c1nc2c(o1)CN(c1ncccn1)C2`: -7.93%; `O=C(c1ccoc1)N1CCCN(C(=O)c2ccc(C3CCCN3)s2)CC1` (configuration not stated): 16.47%.

Regarding `CNC(=O)C1(c2cnccn2)CCCN1C(=O)c1ncccc1C` (configuration not stated), the “Percent Effect” value was 109.2%. Next, `COCC(C)N(C)C(=O)c1ccc2nncn2c1` (configuration not stated): 2.79%; `COc1ccc(NC(=O)N2CCC(c3nnc[nH]3)CC2)cc1C`: -18.03%. In the case of `COc1ccc(S(=O)(=O)NCC(N)c2ccccc2)c(C)c1.Cl` (configuration not stated), the “Percent Effect” value is -12.16%. With `Cc1ccc(C)c(-n2cc(CN3CCOCC3)c(-c3ccccc3)n2)c1`, the “Percent Effect” value is 9.149%.

Regarding `COc1ccc(C(O)CNC(=O)Nc2cc(C)nn2C)cc1` (configuration not stated), the “Percent Effect” value is -16.1%. Turning to `Cc1cnn(CC2CN(Cc3cccc(C(N)=O)c3)CCO2)c1` (configuration not stated), the “Percent Effect” value came out at 99.45%. With `Cc1noc([C@@H]2CCCN2C(=O)C2CCN(CC(N)=O)CC2)n1`, the “Percent Effect” value came to 1.357%. With `CN(C)S(=O)(=O)N1CC[C@]2(O)CCN(c3ncccn3)C[C@@H]2C1`, the “Percent Effect” value stood at 8.402%. `O=S(=O)(Cc1ccccc1)c1nnc(N2CCOCC2)s1`: the “Percent Effect” value was 4.64%.

Consider `CNc1cc(CNC(=O)c2ccccc2)nc(-c2ccncc2)n1`, for which the “Percent Effect” value is -7.143%.

On to `Cc1csc(Nc2nccnc2C2CCCN2S(C)(=O)=O)n1` (configuration not stated), for which the “Percent Effect” value was found to be 47.35%. In the case of `CCCc1n[nH]c(C2CN(C(=O)c3ccc(C)[nH]c3=O)CCO2)n1` (configuration not stated), the “Percent Effect” value is reported as 101.9%.

Turning to `Oc1ccc([C@H]2Oc3cc(O)cc(O)c3C[C@@H]2O)cc1`, the “Percent Effect” value is 2.317%.

In the case of `CC(=O)N1CCCC(c2nc(N(C)C)ncc2-c2ccccc2)C1` (configuration not stated), the “Percent Effect” value came out at 94.88%. Next, `CCCc1nnc(C(=O)N(C)Cc2ccc(OC)cc2)o1`: 16.32%; `CCn1c(CN(C)C)nnc1C1CCN(Cc2cccc(F)c2F)CC1`: 8.209%. Next, `Cc1ncncc1C(=O)N1CCCC(n2ccnc2C)C1` (configuration not stated): 90.56%; `CCOCCCNC(=O)CN(c1cc(C)cc(C)c1)S(C)(=O)=O`: 107.2%. Next, `O=C(NCC1CCCO1)c1cc(-c2cccnc2)c2cnccc2n1` (configuration not stated): 70.74%; `CC(C)OCCS(=O)(=O)NC1CCN(C2CCCC2)C1` (configuration not stated): -4.658%; `OC1CCCOC12CCN(Cc1nnc(-c3cccnc3)o1)CC2` (configuration not stated): -12.47%. For `CC(=O)NC1CCN(C(=O)Nc2cccc(SC(F)F)c2)CC1`, the “Percent Effect” value is recorded as -5.711%. Next, `CCOc1ccc(CC(CNC(=O)c2ccc(C)o2)C(N)=O)cc1` (configuration not stated): -14.58%; `O=C(CC1CCc2ccccc21)NC1(C(=O)O)CCCC1` (configuration not stated): 9.016%; `COCCCNC(=O)c1c(C)noc1C(C)C`: 99.64%. As for `CCN(CCn1cccn1)Cc1nc(-c2cc(F)ccc2F)oc1C`, the “Percent Effect” value is given as -20.47%. Next, `CC(C)OCCOCc1cccc(NC(=O)NCCn2ccnc2)c1`: 1.646%.

For the compound `CC(SCCC(=O)NC(N)=O)c1c(F)cccc1F` (configuration not stated), the “Percent Effect” value is reported as -3.785%.

Turning to `O=C(Nc1cc(N2CCOCC2)ncn1)c1cnccn1`, the “Percent Effect” value is given as -2.836%.
